Data from PubChem BioAssay.

biological target: Neurogenic locus notch homolog protein 2 (Homo sapiens) (UniProt Q04721); assay: Notch2 binders on small-molecule microarrays, primary screen, biochemical, small-molecule microarray, 635 nm fluorescence, stem cell growth factors (AID 1073); conditions: Notch2 binding, higher = more signal
Sequence (Q04721 whole entry, looked up): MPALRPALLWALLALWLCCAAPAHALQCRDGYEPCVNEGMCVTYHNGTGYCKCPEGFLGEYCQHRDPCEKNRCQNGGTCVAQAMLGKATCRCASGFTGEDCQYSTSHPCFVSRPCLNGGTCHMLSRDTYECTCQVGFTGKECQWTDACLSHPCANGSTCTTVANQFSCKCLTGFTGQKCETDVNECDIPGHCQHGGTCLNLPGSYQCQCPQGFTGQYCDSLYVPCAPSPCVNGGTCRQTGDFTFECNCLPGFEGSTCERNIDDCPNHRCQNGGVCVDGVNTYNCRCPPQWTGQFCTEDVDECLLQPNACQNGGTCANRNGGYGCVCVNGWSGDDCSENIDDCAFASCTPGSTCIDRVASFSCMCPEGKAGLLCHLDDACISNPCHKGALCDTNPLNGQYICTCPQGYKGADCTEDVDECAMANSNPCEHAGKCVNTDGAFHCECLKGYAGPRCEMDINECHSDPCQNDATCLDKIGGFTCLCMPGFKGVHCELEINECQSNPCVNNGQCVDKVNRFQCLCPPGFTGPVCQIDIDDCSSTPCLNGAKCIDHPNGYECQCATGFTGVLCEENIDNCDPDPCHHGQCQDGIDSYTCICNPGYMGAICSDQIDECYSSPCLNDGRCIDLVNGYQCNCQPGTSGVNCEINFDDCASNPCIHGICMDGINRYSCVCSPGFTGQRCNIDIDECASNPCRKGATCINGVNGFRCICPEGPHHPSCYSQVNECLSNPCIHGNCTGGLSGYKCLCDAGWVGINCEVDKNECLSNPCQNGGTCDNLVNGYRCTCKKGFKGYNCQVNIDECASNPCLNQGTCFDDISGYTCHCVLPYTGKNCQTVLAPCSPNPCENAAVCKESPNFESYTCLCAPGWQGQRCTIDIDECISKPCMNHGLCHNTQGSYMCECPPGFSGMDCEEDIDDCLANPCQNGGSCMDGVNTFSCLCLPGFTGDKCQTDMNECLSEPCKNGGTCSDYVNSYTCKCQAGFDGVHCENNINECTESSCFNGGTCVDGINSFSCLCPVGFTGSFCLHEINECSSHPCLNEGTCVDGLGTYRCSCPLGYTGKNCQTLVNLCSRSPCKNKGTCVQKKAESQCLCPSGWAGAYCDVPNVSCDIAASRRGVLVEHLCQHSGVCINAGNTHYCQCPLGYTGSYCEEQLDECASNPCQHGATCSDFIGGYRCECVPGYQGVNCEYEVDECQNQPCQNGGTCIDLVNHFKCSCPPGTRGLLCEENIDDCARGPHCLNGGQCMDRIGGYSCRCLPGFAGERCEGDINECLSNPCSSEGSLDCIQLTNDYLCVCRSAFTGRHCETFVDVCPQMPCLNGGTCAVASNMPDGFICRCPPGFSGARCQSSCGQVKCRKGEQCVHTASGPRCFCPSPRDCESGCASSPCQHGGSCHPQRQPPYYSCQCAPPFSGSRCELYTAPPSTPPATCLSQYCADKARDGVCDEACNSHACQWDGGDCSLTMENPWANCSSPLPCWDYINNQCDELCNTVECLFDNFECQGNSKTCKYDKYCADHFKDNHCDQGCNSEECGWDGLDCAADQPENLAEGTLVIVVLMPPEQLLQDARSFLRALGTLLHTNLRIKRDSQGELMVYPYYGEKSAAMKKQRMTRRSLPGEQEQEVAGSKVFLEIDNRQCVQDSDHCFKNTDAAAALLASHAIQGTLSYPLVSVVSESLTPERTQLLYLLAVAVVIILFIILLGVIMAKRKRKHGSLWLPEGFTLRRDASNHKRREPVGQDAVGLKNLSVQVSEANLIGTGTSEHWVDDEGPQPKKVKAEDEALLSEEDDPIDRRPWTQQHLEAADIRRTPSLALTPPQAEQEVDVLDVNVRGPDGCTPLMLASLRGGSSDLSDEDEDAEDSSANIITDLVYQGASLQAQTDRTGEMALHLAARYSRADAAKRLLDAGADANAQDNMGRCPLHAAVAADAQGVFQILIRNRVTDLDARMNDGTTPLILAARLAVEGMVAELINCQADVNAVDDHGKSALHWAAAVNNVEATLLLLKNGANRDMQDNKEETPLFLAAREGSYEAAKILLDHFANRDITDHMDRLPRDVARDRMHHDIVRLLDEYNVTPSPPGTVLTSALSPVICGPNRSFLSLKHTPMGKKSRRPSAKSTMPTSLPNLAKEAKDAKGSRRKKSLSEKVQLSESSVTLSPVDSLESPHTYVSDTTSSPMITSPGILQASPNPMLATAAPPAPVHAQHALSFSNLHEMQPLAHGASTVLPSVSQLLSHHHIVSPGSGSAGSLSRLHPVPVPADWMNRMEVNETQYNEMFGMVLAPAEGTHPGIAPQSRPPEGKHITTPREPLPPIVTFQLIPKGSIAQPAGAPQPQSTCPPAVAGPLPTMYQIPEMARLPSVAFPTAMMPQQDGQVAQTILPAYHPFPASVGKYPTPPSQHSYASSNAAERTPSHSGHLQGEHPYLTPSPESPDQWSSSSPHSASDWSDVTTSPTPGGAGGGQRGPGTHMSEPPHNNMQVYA

Q: With `COC(=O)[C@@]1(Cc2ccc(OC)cc2)[C@H]2c3cc(C(=O)N(C)C)n(Cc4cc(C)n(C)n4)c3C[C@H]2CN1C(=O)c1ccccc1` as the compound, how does the composite z-score read?
A: 1.33

Q: With `O=C(NCc1ccccc1)[C@]1(Cc2ccccc2)N=C(c2ccc(OCCCO)cc2)O[C@@H]1c1ccccc1` as the compound, how does the composite z-score read?
A: 1.46

Q: With `[N-]=[N+]=NCc1ccccc1[C@H]1OC(c2ccc(OCCCO)cc2)=N[C@@]1(Cc1ccccc1N=[N+]=[N-])C(=O)N1CCCCC1` as the compound, how does the composite z-score read?
A: 1.32

Q: Which composite z-score does the source give for `COCCOC(=O)N1C(=O)[C@@]2(c3ccccc31)[C@H](c1ccc(OCCO)cc1)N1[C@H](c3ccccc3)[C@H](c3ccccc3)OC(=O)[C@H]1[C@@H]2C(=O)NC[C@H](O)c1ccccc1` here?
A: 0.614

Q: Which composite z-score does the source give for `COc1ccc(C(=O)Nc2ccc3c(c2)[C@]2(O[C@@H](CCO)[C@H]([Si](C)(C)c4ccc(OC)cc4)[C@H]2C)C(=O)N3Cc2ccccc2)cc1` here?
A: 0.0879

Q: For `CN(C)C(=O)[C@]1(Cc2ccccc2N=[N+]=[N-])N=C(c2ccc(OCCCO)cc2)O[C@@H]1c1ccccc1CN=[N+]=[N-]`, which composite z-score is on record?
A: 1.51

Q: With `COCCOC(=O)N1C(=O)[C@@]2(c3cc(C#Cc4ccc(OC)cc4)ccc31)[C@H](C(=O)N1CCc3cc(OC)c(OC)cc3C1)[C@H]1C(=O)O[C@H](c3ccccc3)[C@H](c3ccccc3)N1[C@@H]2c1ccc(O)cc1` as the compound, how does the composite z-score read?
A: 1.47

Q: How did the composite z-score turn out when `COc1ccc(C#Cc2ccc3c(c2)[C@]2(C(=O)N3)[C@H](C(N)=O)[C@H]3C(=O)O[C@H](c4ccccc4)[C@H](c4ccccc4)N3[C@@H]2c2ccc(O)cc2)cc1` was run?
A: 0.477

Q: For `COc1ccc([Si](C)(C)[C@@H]2[C@@H](CCO)O[C@]3(C(=O)N(Cc4ccccc4)c4ccc(N5C(=O)COc6ccccc65)cc43)[C@H]2C)cc1`, which composite z-score is on record?
A: 0.128

Q: With `CC(C)(C)OC(=O)CC[C@@]1(C(=O)N2CCCCC2)N=C(c2ccc(OCCCO)cc2)O[C@@H]1c1ccccc1CN=[N+]=[N-]` as the compound, how does the composite z-score read?
A: 1.65

Q: How did the composite z-score turn out when `CC(C)C(CO)N1C(=O)[C@@H]2[C@H]3C(=O)OCC=C[C@H]3OC23C=CCN(CCN2CCOCC2)C(=O)[C@@H]13` (stereo not given in full) was run?
A: -0.868

Q: Which composite z-score does the source give for `CN1C(=O)C2C=CC(C(O)c3cccc4ccccc34)N(NC(=O)OC(C)(C)C)C2C1=O` (stereo not given) here?
A: 1.37

Q: With `COCCOC(=O)N1C(=O)[C@@]2(c3cc(C#Cc4ccc(OC)cc4)ccc31)[C@H](C(=O)N1CCc3cc(OC)c(OC)cc3C1)[C@H]1C(=O)O[C@H](c3ccccc3)[C@H](c3ccccc3)N1[C@@H]2c1ccc(OCCO)cc1` as the compound, how does the composite z-score read?
A: 1.22

Q: Which composite z-score does the source give for `CCOC(=O)C1=CC[C@@H](c2ccccc2)N(S(=O)(=O)c2ccc(C)cc2)[C@H]1C=C(C)C` here?
A: 1.46

Q: `C[N+](C)(C)CCCC[C@@H]1NC(=O)[C@H]2C[C@@H](C(=O)NCCCCCCN)[C@@H](c3cccc(OCCO)c3)N2C1=O` was tested. Which composite z-score did it give?
A: 0.791

Q: With `COC(=O)C(CC#Cc1ccc2c(c1)[C@]1(C(=O)N2)[C@H](c2ccc(O)cc2)N2[C@H](c3ccccc3)[C@H](c3ccccc3)OC(=O)[C@H]2[C@@H]1C(N)=O)C(=O)OC` as the compound, how does the composite z-score read?
A: -1.06

Q: Which composite z-score does the source give for `CCOc1cc(C(O)C2C=CC3C(=O)NC(=O)C3N2Nc2ccccn2)ccc1O` (stereo not given) here?
A: 0.257

Q: For `C[N+](C)(C)CCCCCCNC(=O)[C@@H]1C[C@@H]2C(=O)NCC(=O)N2[C@@H]1c1cccc(OCCO)c1`, which composite z-score is on record?
A: 0.033

Q: For `O=C1c2ccccc2C(=O)C2CC([C@H]3Oc4ccccc4S(=O)(=O)N4CCC[C@@H]34)=CCC12` (stereo not given in full), which composite z-score is on record?
A: 0.193

Q: For `CCCc1cc2c(n1Cc1ccc(OC)cc1)C(C)C1CN(C(=O)c3ccccc3)C(C)(C(=O)OC)C21` (stereo not given), which composite z-score is on record?
A: 1.59

Q: `CC(=O)NCCCC[C@@H]1NC(=O)[C@@H]2C[C@H](C(=O)NCCCC[N+](C)(C)C)[C@H](c3cccc(OCCO)c3)N2C1=O` was tested. Which composite z-score did it give?
A: -0.525

Q: `[N-]=[N+]=Nc1ccccc1[C@@H]1OC(c2ccc(OCCCO)cc2)=N[C@]1(CCS(=O)(=O)c1ccccc1)C(=O)NCc1ccccc1` was tested. Which composite z-score did it give?
A: 1.52

Q: How did the composite z-score turn out when `CN(C)CCCC[C@@H]1NC(=O)[C@H]2C[C@@H](C(=O)NCCCCCCNC(=O)CS)[C@@H](c3ccc(O)cc3)N2C1=O` was run?
A: -0.549

Q: How did the composite z-score turn out when `COC(=O)[C@@]1(Cc2ccc(OC)cc2)[C@H]2c3cc(C(=O)N4CCCC4)n(Cc4ccc(C)o4)c3C[C@H]2CN1C(=O)c1ccccc1` was run?
A: 1.62

Q: With `O=C1N(Cc2ccccc2)c2ccccc2[C@H]2OC(c3ccc(OCCCO)cc3)=N[C@@]12CCS(=O)(=O)c1ccccc1` as the compound, how does the composite z-score read?
A: 0.931

Q: `COCCCNC(=O)[C@]1(Cc2ccccc2)N=C(c2ccc(OCCCO)cc2)O[C@@H]1c1ccccc1N=[N+]=[N-]` was tested. Which composite z-score did it give?
A: 1.02

Q: Which composite z-score does the source give for `CCCCC(=C=CC[C@H](O)c1cccc(OCCO)c1)C[C@H](O)COCc1ccccc1` here?
A: -0.431

Q: With `COC(=O)c1ccc(OC)c(/C=C\CC(CCc2ccccc2)OC(=O)c2ccncc2)c1` (stereo not given) as the compound, how does the composite z-score read?
A: -0.714

Q: `COc1ccc([Si](C)(C)[C@H]2[C@H](CC(=O)N3CCC[C@H]3CO)O[C@@]3(C(=O)N(Cc4ccc(N5C(=O)c6cccc7cccc5c67)cc4)c4ccccc43)[C@@H]2C)cc1` was tested. Which composite z-score did it give?
A: 0.517

Q: With `COc1cc(NN2C(C(O)c3ccc(I)cc3)C=CC3C(=O)N(C)C(=O)C32)cc(OC)c1OC` (stereo not given) as the compound, how does the composite z-score read?
A: 1.52

Q: How did the composite z-score turn out when `C=CCC(OC(C)=O)[C@@H]1[C@@H](N(Cc2ccc(-c3ccccc3)cc2)C(=O)c2cccc3ccccc23)c2cc(OCCCO)ccc2N1C(=O)c1ccc2ccccc2n1` (stereo not given in full) was run?
A: 0.127

Q: `C=CCC(OC(C)=O)[C@@H]1[C@@H](N(Cc2cccc3ccccc23)C(=O)Cc2ccc(F)cc2)c2cc(OCCCO)ccc2N1C(=O)Cc1ccc(OC)cc1` (stereo not given in full) was tested. Which composite z-score did it give?
A: -0.045

Q: For `O=C1O[C@H](c2ccccc2)[C@H](c2ccccc2)N2[C@H]1[C@@H](C(=O)N1CCN(c3ncccn3)CC1)[C@]1(C(=O)Nc3ccc(C#CCCO)cc31)[C@H]2c1ccccc1OCCO`, which composite z-score is on record?
A: 1.33

Q: For `COC(=O)[C@@]1(Cc2ccccc2)[C@H]2c3cc(C(=O)N4CCCC4)n(CCO)c3C[C@H]2CN1C(=O)c1ccccc1`, which composite z-score is on record?
A: 1.58

Q: `COCCCNC(=O)[C@@]1(Cc2ccccc2I)c2ccccc2C(=O)N(Cc2ccccc2Cl)[C@H]1c1ccc(CO)cc1` was tested. Which composite z-score did it give?
A: 0.153
